# Results: article PMC12350791
# Experiments:
# Assay in all cases: cross-linking mass spectrometry
# Conditions in all cases: DSBSO, in cells or nuclear extract, not told apart
# [1] = molecular target: LARS1 (UniProt Q9P2J5)
# [2] = molecular target: LDHB (UniProt P07195)
# [3] = molecular target: LSM4 (UniProt Q9Y4Z0)
# [4] = molecular target: MAD1L1 (UniProt Q9Y6D9)
# [5] = molecular target: MAP1B (UniProt P46821)
# [6] = molecular target: MAPK14 (UniProt Q16539)
# [7] = molecular target: MARS1 (UniProt P56192)
# [8] = molecular target: MBOAT7 (UniProt Q96N66)
# [9] = molecular target: MCM2 (UniProt P49736)
# [10] = molecular target: MCM6 (UniProt Q14566)
# MCM6, sequence (Q14566 whole entry): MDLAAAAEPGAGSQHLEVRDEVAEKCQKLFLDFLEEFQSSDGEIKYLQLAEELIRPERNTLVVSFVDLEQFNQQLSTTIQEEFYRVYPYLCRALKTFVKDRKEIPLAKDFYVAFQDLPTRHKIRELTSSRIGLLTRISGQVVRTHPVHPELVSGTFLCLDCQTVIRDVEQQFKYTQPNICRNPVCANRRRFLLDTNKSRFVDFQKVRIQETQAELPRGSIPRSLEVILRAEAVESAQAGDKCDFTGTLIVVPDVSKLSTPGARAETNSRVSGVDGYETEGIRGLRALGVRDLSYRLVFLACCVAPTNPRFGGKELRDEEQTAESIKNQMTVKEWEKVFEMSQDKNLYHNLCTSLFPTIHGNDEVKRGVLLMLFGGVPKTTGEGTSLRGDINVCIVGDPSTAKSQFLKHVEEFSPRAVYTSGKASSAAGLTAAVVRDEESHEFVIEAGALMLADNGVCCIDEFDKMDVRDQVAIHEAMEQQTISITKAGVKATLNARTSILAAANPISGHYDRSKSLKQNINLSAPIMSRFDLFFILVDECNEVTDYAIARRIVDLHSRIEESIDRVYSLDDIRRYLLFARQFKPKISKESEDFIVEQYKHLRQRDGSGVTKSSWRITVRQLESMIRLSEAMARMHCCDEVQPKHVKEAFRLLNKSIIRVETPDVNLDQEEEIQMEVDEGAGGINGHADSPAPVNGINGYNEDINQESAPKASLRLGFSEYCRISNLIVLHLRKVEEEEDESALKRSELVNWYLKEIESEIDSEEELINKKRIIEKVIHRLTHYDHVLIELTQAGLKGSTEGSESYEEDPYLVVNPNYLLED
# [11] = molecular target: MCM7 (UniProt P33993)
# [12] = molecular target: MED4 (UniProt Q9NPJ6)
# [13] = molecular target: MYDGF (UniProt Q969H8)
# [14] = molecular target: MYH9 (UniProt P35579)
# [15] = molecular target: MYO9B (UniProt Q13459)
# [16] = molecular target: NAP1L4 (UniProt Q99733)
# [17] = molecular target: NCAPD2 (UniProt Q15021)
# [18] = molecular target: NCBP1 (UniProt Q09161)
# [19] = molecular target: NDUFA5 (UniProt Q16718)
# [20] = molecular target: NDUFA6 (UniProt P56556)
# [21] = molecular target: NDUFAF4 (UniProt Q9P032)
# [22] = molecular target: NDUFS2 (UniProt O75306)
# [23] = molecular target: NIP7 (UniProt Q9Y221)
# [24] = molecular target: NMI (UniProt Q13287)
# [25] = molecular target: NOC4L (UniProt Q9BVI4)
# [26] = molecular target: NOL7 (UniProt Q9UMY1)
# [27] = molecular target: NPM1 (UniProt P06748)
# [28] = molecular target: NUDT5 (UniProt Q9UKK9)
# [29] = molecular target: NUP160 (UniProt Q12769)
# [30] = molecular target: RAE1 (UniProt P78406)
# [31] = molecular target: NUP50 (UniProt Q9UKX7)
# [32] = molecular target: NUP62 (UniProt P37198)
# [33] = molecular target: NUP85 (UniProt Q9BW27)
# [34] = molecular target: NUP88 (UniProt Q99567)
# [35] = molecular target: OSBPL11 (UniProt Q9BXB4)
# [36] = molecular target: PAFAH1B2 (UniProt P68402)
# [37] = molecular target: PAM16 (UniProt Q9Y3D7)
# [38] = molecular target: PAXBP1 (UniProt Q9Y5B6)
# [39] = molecular target: PDE4DIP (UniProt Q5VU43)
# [40] = molecular target: PELP1 (UniProt Q8IZL8)
# [41] = molecular target: PFKP (UniProt Q01813)
# [42] = molecular target: PHC2 (UniProt Q8IXK0)
# [43] = molecular target: PNN (UniProt Q9H307)
# [44] = molecular target: PNO1 (UniProt Q9NRX1)
# [45] = molecular target: RPL23A (UniProt P62750)
# [46] = molecular target: PRPF31 (UniProt Q8WWY3)
# [47] = molecular target: PSME2 (UniProt Q9UL46)
# [48] = molecular target: PUF60 (UniProt Q9UHX1)
# [49] = molecular target: RAD50 (UniProt Q92878)
# RAD50, sequence (Q92878 whole entry): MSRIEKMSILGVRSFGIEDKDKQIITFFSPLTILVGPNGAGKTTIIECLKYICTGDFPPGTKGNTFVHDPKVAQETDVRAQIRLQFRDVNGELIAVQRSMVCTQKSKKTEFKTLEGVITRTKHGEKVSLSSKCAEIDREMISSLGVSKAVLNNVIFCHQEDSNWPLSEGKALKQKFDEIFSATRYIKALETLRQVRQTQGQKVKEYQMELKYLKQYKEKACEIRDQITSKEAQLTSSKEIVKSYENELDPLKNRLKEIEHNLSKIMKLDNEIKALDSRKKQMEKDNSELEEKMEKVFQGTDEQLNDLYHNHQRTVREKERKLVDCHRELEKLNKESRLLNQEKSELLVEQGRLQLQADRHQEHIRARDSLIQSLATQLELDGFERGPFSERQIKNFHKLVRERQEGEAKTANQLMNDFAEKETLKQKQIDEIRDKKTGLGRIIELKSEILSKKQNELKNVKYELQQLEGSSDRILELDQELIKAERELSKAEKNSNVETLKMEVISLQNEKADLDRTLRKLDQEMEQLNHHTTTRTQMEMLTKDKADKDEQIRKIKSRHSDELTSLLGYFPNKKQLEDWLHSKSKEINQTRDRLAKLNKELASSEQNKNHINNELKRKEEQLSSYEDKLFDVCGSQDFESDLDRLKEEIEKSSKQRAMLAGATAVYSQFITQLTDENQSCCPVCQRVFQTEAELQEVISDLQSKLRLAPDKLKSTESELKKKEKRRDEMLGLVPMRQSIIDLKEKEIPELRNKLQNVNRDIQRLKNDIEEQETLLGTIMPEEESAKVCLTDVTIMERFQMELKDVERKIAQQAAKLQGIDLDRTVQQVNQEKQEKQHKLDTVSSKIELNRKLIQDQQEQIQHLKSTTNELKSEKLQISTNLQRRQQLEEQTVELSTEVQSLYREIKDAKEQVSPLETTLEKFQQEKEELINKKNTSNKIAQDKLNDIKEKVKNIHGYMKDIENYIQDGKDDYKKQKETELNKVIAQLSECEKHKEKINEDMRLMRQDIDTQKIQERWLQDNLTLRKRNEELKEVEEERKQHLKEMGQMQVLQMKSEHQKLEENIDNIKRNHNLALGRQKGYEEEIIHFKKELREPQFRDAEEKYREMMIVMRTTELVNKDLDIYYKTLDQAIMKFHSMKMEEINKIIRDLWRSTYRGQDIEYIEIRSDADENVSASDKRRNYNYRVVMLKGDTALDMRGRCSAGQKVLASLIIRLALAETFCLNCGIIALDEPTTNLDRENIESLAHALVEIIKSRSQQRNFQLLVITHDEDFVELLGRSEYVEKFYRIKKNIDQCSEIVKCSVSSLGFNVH
# [50] = molecular target: RAN (UniProt P62826)
# [51] = molecular target: RNF20 (UniProt Q5VTR2)
# [52] = molecular target: RPF1 (UniProt Q9H9Y2)
# RPF1, sequence (Q9H9Y2 whole entry): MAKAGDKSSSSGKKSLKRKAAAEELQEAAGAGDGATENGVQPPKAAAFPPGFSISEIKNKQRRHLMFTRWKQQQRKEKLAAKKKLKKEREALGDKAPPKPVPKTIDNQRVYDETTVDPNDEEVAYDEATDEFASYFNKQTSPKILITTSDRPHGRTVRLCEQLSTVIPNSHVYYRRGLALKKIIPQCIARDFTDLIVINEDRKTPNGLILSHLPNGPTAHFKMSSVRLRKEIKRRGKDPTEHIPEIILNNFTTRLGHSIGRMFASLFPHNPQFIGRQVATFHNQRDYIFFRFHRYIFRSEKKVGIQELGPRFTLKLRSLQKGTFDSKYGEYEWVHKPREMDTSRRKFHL
# [53] = molecular target: RPLP2 (UniProt P05387)
# [54] = molecular target: RREB1 (UniProt Q92766)
# [55] = molecular target: SIN3A (UniProt Q96ST3)
# [56] = molecular target: RSL24D1 (UniProt Q9UHA3)
# [57] = molecular target: RTCB (UniProt Q9Y3I0)
# [58] = molecular target: RUVBL2 (UniProt Q9Y230)
# [59] = molecular target: RWDD1 (UniProt Q9H446)
# [60] = molecular target: SDHA (UniProt P31040)
# [61] = molecular target: SEH1L (UniProt Q96EE3)
# [62] = molecular target: SEPTIN11 (UniProt Q9NVA2)
# [63] = molecular target: SEPTIN2 (UniProt Q15019)
# [64] = molecular target: SERBP1 (UniProt Q8NC51)
# HDAC1, Q13547, sequence (Q13547 whole entry): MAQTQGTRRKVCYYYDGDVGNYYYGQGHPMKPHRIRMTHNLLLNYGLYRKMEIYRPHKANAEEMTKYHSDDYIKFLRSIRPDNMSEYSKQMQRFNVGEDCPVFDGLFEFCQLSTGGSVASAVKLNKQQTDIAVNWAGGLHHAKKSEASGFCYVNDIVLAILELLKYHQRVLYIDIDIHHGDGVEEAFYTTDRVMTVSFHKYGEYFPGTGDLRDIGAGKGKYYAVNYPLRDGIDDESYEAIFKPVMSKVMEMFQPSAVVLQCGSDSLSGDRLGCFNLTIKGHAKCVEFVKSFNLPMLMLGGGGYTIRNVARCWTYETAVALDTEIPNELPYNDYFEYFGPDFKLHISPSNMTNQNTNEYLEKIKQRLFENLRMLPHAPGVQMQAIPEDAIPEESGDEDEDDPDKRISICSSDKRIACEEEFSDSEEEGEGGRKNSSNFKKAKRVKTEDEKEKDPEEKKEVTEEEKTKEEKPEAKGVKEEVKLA
# NDUFS7, O75251, sequence (O75251 whole entry): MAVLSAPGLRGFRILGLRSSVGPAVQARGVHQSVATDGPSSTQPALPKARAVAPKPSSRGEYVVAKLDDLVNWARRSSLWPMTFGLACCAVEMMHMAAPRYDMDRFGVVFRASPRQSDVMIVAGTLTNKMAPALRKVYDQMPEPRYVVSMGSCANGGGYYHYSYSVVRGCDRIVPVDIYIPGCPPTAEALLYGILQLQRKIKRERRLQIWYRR
# NUP98, P52948, sequence (P52948 whole entry): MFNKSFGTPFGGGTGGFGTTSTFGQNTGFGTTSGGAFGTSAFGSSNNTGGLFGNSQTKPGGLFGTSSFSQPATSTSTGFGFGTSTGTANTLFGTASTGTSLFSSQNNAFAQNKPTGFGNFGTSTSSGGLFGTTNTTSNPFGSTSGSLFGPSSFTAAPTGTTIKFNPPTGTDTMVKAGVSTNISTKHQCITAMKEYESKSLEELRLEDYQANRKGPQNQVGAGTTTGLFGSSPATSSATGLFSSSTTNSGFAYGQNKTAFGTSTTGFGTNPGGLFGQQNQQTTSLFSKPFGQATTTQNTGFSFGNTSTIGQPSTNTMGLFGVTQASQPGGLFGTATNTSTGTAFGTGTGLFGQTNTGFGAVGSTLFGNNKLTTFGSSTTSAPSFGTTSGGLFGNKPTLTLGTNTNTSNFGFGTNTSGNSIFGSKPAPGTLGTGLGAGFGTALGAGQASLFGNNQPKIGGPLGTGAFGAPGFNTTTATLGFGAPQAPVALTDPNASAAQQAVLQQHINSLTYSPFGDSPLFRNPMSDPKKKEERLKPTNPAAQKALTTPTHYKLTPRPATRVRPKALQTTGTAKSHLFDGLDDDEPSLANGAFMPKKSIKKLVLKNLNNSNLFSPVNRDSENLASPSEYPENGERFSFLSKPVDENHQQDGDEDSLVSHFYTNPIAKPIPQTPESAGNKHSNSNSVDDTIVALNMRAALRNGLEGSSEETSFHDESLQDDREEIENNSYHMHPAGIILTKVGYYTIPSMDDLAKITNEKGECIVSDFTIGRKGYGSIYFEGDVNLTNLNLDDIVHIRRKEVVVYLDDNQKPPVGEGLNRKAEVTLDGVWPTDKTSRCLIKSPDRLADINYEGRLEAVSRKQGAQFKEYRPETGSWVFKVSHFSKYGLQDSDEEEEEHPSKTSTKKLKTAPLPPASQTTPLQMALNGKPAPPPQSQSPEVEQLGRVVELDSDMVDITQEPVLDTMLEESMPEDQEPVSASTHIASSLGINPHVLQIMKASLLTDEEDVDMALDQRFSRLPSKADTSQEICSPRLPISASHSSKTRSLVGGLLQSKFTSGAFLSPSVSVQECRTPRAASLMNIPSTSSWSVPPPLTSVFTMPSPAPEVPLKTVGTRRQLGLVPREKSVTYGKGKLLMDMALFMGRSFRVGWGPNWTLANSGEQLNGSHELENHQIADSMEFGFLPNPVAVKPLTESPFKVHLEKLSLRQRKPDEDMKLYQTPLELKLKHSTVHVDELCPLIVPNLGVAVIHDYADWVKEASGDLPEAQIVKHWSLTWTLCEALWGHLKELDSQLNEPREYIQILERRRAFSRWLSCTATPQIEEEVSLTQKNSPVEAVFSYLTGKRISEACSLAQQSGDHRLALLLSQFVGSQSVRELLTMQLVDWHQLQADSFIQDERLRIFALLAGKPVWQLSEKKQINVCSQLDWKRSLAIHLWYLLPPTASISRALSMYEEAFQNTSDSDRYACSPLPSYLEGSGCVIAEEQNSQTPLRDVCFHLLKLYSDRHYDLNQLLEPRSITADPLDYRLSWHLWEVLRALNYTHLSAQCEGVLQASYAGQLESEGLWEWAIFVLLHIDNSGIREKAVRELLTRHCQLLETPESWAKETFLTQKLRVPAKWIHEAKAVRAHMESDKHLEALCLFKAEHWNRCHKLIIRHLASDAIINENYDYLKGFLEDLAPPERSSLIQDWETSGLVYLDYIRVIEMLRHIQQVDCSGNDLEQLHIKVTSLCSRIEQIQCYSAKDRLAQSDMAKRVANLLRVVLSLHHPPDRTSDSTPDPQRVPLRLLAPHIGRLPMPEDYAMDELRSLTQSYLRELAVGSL
substance,measurement,setting,value
"IARS1, P41252",cross-linked residues,[1],K796 - K9
"LDHA, P00338",cross-linked residues,[2],K14 - K156
"LSM7, Q9UK45",cross-linked residues,[3],K8 - K80
"PATL1, Q86TB9",cross-linked residues,[3],K398 - K80
"MAD2L1, Q13257",cross-linked residues,[4],K122 - K666
"H1-5, P16401",cross-linked residues,[5],K161 - K2291
"MAPKAPK2, P49137",cross-linked residues,[6],K307 - K233
"EEF1E1, O43324",cross-linked residues,[7],K21 - K663
"COX6B1, P14854",cross-linked residues,[8],K47 - K468
"MCM4, P33991",cross-linked residues,[9],K819 - K807
"MCM7, P33993",cross-linked residues,[10],K75 - K197
"MCM2, P49736",cross-linked residues,[10],K591 - K517
"MCM3, P25205",cross-linked residues,[11],K435 - K236
"MED1, Q15648",cross-linked residues,[12],K70 - K81
"PRKCSH, P14314",cross-linked residues,[13],K436 - K161
"TPR, P12270",cross-linked residues,[14],K854 - K1614
"H1-2, P16403",cross-linked residues,[15],K140 - K1390
"NAP1L1, P55209",cross-linked residues,[16],K87 - K105
"SMC2, O95347",cross-linked residues,[17],K1014 - K78
"NCBP2, P52298",cross-linked residues,[18],K68 - K607
"NDUFA10, O95299",cross-linked residues,[19],K80 - K30
"NDUFS4, O43181",cross-linked residues,[20],K73 - K116
"NDUFS7, O75251",cross-linked residues,[21],K55 - K107
same,cross-linked residues,[22],K136 - K78
"NOP2, P46087",cross-linked residues,[23],K423 - K72
"IFI35, P80217",cross-linked residues,[24],K47 - K254
"NOP14, P78316",cross-linked residues,[25],K535 - K342
"UTP15, Q8TED0",cross-linked residues,[26],K416 - K210
"NPM3, O75607",cross-linked residues,[27],K125 - K27
"PYCR2, Q96C36",cross-linked residues,[28],K47 - K210
"NUP98, P52948",cross-linked residues,[29],K1749 - K1096
same,cross-linked residues,[30],K175 - K252
"CSE1L, P55060",cross-linked residues,[31],K726 - K62
"NUP214, P35658",cross-linked residues,[32],K755 - K371
"SEH1L, Q96EE3",cross-linked residues,[33],K314 - K59
"NUP62, P37198",cross-linked residues,[34],K415 - K642
"PPA1, Q15181",cross-linked residues,[35],K238 - K660
"PAFAH1B1, P43034",cross-linked residues,[36],K147 - K145
"DNAJC19, Q96DA6",cross-linked residues,[37],K93 - K82
"TFIP11, Q9UBB9",cross-linked residues,[38],K267 - K682
"IMMT, Q16891",cross-linked residues,[39],K343 - K1022
"NOL9, Q5SY16",cross-linked residues,[40],K670 - K216
"PFKM, P08237",cross-linked residues,[41],K476 - K736
"RING1, Q06587",cross-linked residues,[42],K297 - K598
"SAP18, O00422",cross-linked residues,[43],K74 - K109
"NPM1, P06748",cross-linked residues,[44],K267 - K77
same,cross-linked residues,[45],K141 - K30
"SNU13, P55769",cross-linked residues,[46],K86 - K315
"PSME1, Q06323",cross-linked residues,[47],K190 - K180
"SRSF11, Q05519",cross-linked residues,[48],K58 - K69
"ACTR1B, P42025",cross-linked residues,[49],K324 - K651
"MRE11, P49959",cross-linked residues,[49],K393 - K1190
"XPO1, O14980",cross-linked residues,[50],K426 - K159
"RNF40, O75150",cross-linked residues,[51],K862 - K834
"MAK16, Q9BXY0",cross-linked residues,[52],K164 - K302
"WDR74, Q6RFH5",cross-linked residues,[52],K151 - K182
"RPLP1, P05386",cross-linked residues,[53],K33 - K25
"HDAC1, Q13547",cross-linked residues,[54],K74 - K259
same,cross-linked residues,[55],K220 - K552
"GTPBP4, Q9BZE4",cross-linked residues,[56],K448 - K88
"RTRAF, Q9Y224",cross-linked residues,[57],K185 - K492
"HAUS3, Q68CZ6",cross-linked residues,[58],K595 - K177
"DRG2, P55039",cross-linked residues,[59],K311 - K166
"SDHB, P21912",cross-linked residues,[60],K167 - K167
"NUP43, Q8NFH3",cross-linked residues,[61],K161 - K96
"SEPTIN2, Q15019",cross-linked residues,[62],K249 - K190
"SEPTIN6, Q14141",cross-linked residues,[63],K191 - K249
"RPS12, P25398",cross-linked residues,[64],K116 - K299
